The campaign covered roughly 220,000 compounds. About 1,100 (0.5%) were called active. Many of the other results were omitted from the sample, so actives are more common in it than they were. Unmarked numbers belong to inactive results.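 Rule for the calls: active = inhibition above about 30% (limit read from the data); inactive = the rest.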
Molecular target: Neutrophil cytosol factor 1 (Homo sapiens) (UniProt P14598)
Assay: p47phox/p22phox peptide binding inhibitors, primary screen, biochemical, uHTS, NADPH oxidase regulatory subunit (AID 1274);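 note: 0% = p47phox with labelled peptide and 100% = labelled peptide alone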
Settings: fluorescence polarization, 2 h, at 24.7 µM, active compounds read high

Neutrophil cytosol factor 1 (Homo sapiens), sequence (P14598 whole entry, looked up): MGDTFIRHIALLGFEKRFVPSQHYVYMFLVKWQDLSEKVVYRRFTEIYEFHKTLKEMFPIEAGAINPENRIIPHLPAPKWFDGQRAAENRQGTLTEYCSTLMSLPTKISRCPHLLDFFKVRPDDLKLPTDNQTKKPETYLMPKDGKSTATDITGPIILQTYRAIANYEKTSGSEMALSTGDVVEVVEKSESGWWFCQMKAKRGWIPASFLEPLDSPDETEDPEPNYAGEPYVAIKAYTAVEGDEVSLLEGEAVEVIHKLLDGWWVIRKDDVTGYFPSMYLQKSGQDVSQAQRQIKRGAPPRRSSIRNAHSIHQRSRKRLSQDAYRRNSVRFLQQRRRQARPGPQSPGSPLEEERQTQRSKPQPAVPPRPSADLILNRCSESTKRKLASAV

Row | SMILES | inhibition
1 | O=[N+]([O-])c1ccccc1NCc1ccc(Cl)cc1 | 10.1%
2 | CC1(OC(=O)CCc2ccccc2)C(=O)C=C2C=C(c3ccc(C#N)cc3)N(CCc3ccccn3)C=C2C1=O (configuration not stated) | 32.3% (active)
3 | COc1cc(C(=O)NCc2ccc3c(c2)cc(C)n3C)cc(OC)c1OC | 1.37%
4 | CCN1CCN(C(c2cccnc2)c2cc(Cl)c3cccnc3c2O)CC1 (configuration not stated) | 38.2% (active)
5 | O=C(Nn1c(-c2ccc(Cl)cc2)nc2ccccc2c1=O)c1cccnc1Cl | -7.54%
6 | Cc1cc(-c2nc(C)c(-c3nnc(SCC(=O)Nc4ccccc4)n3C)s2)no1 | -5.21%
7 | CC(=O)OCc1cc(=O)n(C)c(=O)n1C | 38.7% (active)
8 | COc1ccccc1P(=O)(c1ccccc1)c1ccccc1NC(C)=O (configuration not stated) | 7.25%
9 | O=C(CN1C(=O)/C(=C\c2ccc(C(F)(F)F)cc2)Sc2ccccc21)NCc1ccco1 | -2.69%
10 | COc1ccc(Nc2nc(N)nc(CSC(=S)N3CCC(C)CC3)n2)cc1 | -5.99%
11 | CCn1c(SCc2ccc(C)cc2)nnc1-c1nn(-c2ccccc2)ccc1=O | -13%
12 | CCOC(=O)N1CCN(C(c2cccnc2)c2ccc3cccnc3c2O)CC1 (configuration not stated) | 6.02%
13 | N#C/C(=C/c1ccc(-c2ccccc2[N+](=O)[O-])o1)C(=O)NCCN1CCCCC1 | 2.84%
14 | CC1(C)CC(N2CCN(C(c3ccccc3)c3ccccc3)CC2)=CC(=[N+]2CCCCC2)C1 | 30.8% (active)
15 | O=S1(=O)CC/C(=N\Nc2ccc(F)cc2)c2ccsc21 | -3.38%
16 | O=c1[nH]n2c(=O)c3c([nH]c2c1N=Nc1ccccc1)CCC3 | 5.2%
17 | O=[N+]([O-])c1ccc2c(c1)C(O)n1nc(-c3ccccc3)nc1S2 (configuration not stated) | -0.84%
18 | OC(CNCC1CCCO1)Cn1c2ccc(Br)cc2c2cc(Br)ccc21 (configuration not stated) | 64% (active)
19 | COC(=O)c1sc(=S)n(-c2ccccc2)c1N | 0.99%
20 | CN(C)C(CNC(=O)Cc1ccc([N+](=O)[O-])cc1)c1ccccc1 (configuration not stated) | -9.03%
21 | CCCc1c(C(=O)O)cnn1-c1ccc(Cl)cc1 | -1.8%

Row | SMILES | inhibition
22 | COc1ccc(-c2csc3nc(-c4ccccc4F)oc(=O)c23)cc1OC | 89.6% (active)
23 | CC1Cc2ccccc2N1C(=O)CSc1nc2ccccc2o1 (configuration not stated) | -13.1%
24 | NNc1nc2c(Cl)cccc2s1 | -5.57%
25 | CCOC(=O)c1ccc(S(=O)(=O)N(CCO)Cc2cc3cc(OC)c(OC)cc3[nH]c2=O)cc1 | -9.36%
26 | O=C(NCc1ccccn1)c1c(O)c2c([nH]c1=O)CCCC2 | -12.3%
27 | O=C(CSC(=S)N1CCCCC1)c1c(F)cccc1F | -20.4%
28 | OC(CN1C2=NCCCN2c2ccccc21)c1ccc(Br)cc1 (configuration not stated) | -5.7%
29 | COCCN1C(=O)N[C@@H](CCc2ccccc2)[C@H](C(C)=O)[C@H]1C | -14.3%
30 | Cc1cc(N2C(=O)C(=O)/C(=C(/O)c3ccc(Cl)cc3)C2c2cccc(Br)c2)no1 (configuration not stated) | -12.5%
31 | CC(=O)Nc1nc(C)c(-c2csc(Nc3ccc(S(N)(=O)=O)cc3)n2)s1 | -21.6%
32 | Cc1ccc(S(=O)(=O)NNC(=S)NC(C)(C)C)cc1 | -8.25%
33 | COc1ccc(CNC(=O)CCC(=O)Nc2nnc(C(C)C)s2)cc1 | -6.23%
34 | COc1ccc(NC(=O)COC(=O)c2ccncc2)c(OC)c1 | -5.21%
35 | COc1ccc(/C=C/C(=O)OCC(=O)NCc2cccs2)cc1OC | -9.49%
36 | COc1ccccc1C1/C(=C(/O)c2ccc(OC(C)C)cc2)C(=O)C(=O)N1c1cc(C)on1 (configuration not stated) | 54.4% (active)
37 | CC(C)Cc1nn2c(=O)cc(O)nc2s1 | -2.97%
38 | COCCN(C(=O)C(C)C)c1nnc(-c2ccc(C(C)(C)C)cc2)s1 | -3.33%
39 | CC(C)Oc1ccc(C(=O)Nc2cc(=O)n(C)c(=O)n2C)cc1 | -14%
40 | CN(C)C(=O)CSc1n[nH]c(-c2ccco2)n1 | -9.79%
41 | Nc1nnnn1/N=C/c1cccs1 | -3.56%
42 | CC(C)N(C(=O)Cn1cc(SCC(=O)N2CCCC2)c2ccccc21)C(C)C | -1.84%

Row | SMILES | inhibition
43 | Cc1ccc2cc(CN(c3ccc(C)c(C)c3)S(C)(=O)=O)c(=O)[nH]c2c1 | -7.6%
44 | C=CCN1C=C2C(=O)C(C)(OC(=O)CCc3ccccc3)C(=O)C=C2C=C1c1ccc(C#N)cc1 (configuration not stated) | -11.9%
45 | COc1cc(C2C(C(=O)Nc3ccc(F)cc3)=C(C)Nc3nc(CCCO)nn32)cc(OC)c1OC (configuration not stated) | 8.1%
46 | COC(=O)CN1C(=O)N/C(=C/c2ccc(OC)c(C)c2OC)C1=O | 5.97%
47 | COCCOC(=O)c1sc(=S)n(CCOC)c1N | 46.2% (active)
48 | COc1ccccc1-n1ccnc1SCC(=O)NC(C)(C)C | 130% (active)
49 | CCN(CC)CCCN=Cc1c(O)n(-c2ccc(C)cc2)c(=O)c2ccccc12 | 111% (active)
50 | CC(=O)NC(CC(=O)Nc1nccs1)c1ccccc1 (configuration not stated) | 1.69%
51 | CCOc1ccc(-n2c(O)c(/C=N/Nc3nc(C)cc(C)n3)c3ccccc3c2=O)cc1 | -10.2%
52 | Cc1noc(C)c1-c1nc(CSc2ccc(Cl)cc2)no1 | -18.6%
53 | CC1=CC(C)(C)NC(=S)N1NC(=O)c1ccccc1Cl | -1.05%
54 | CCCCN=C1C([N+](=O)[O-])=CC=C2C1=NC1(CCCCC1)N2O | 103% (active)
55 | CC(C)OCCCNc1ncnc2c1[nH]c1ccc(F)cc12 | -10.6%
56 | CN1CCN(S(=O)(=O)c2ccc(NC(=S)NC(=O)C3CC3)cc2)CC1 | 5.87%
57 | CC1=C/C(=N\OS(=O)(=O)c2ccccc2)C=CC1=O | 53.2% (active)
58 | Cc1ccccc1CSc1nnc(CCCCCNC(=O)OC(C)(C)C)o1 | -9.1%
59 | Cc1ccc(SCC(=O)NC(=O)NCc2ccco2)c(C)c1 | -8.32%
60 | COCCCNC(=S)N1CCCC(c2nc3cc(C)c(C)cc3[nH]2)C1 (configuration not stated) | 33.6% (active)
61 | COc1cccc(-c2nc3cc(C)ccc3o2)c1 | -18%
62 | O=S(=O)(NN=C1CCCCCCC1)c1ccc(Br)cc1 | -8.52%

From PubChem BioAssay AID1274 (Emory University Molecular Libraries Screening Center, 2008)
